Source: the supplement of paper PMC11732987, “Enantioselective OTUD7B fragment discovery through chemoproteomics screening and high-throughput optimisation” (Communications Chemistry, 2025)

How the values were obtained:
Experiment in all cases: log2 ratio of Biotin-Ahx-Ub-VS probe labelling (fragment/DMSO); higher = less target engagement (more negative = stronger competition), active = hit call of the paper (q ≤ 0.05, log2 ratio ≤ -1)
Details in all cases: compound concentration: 200 uM; treatment time: 3 h
USP42 = target: T1, USP42 (UniProt Q9H9J4)
T1 sequence (whole entry): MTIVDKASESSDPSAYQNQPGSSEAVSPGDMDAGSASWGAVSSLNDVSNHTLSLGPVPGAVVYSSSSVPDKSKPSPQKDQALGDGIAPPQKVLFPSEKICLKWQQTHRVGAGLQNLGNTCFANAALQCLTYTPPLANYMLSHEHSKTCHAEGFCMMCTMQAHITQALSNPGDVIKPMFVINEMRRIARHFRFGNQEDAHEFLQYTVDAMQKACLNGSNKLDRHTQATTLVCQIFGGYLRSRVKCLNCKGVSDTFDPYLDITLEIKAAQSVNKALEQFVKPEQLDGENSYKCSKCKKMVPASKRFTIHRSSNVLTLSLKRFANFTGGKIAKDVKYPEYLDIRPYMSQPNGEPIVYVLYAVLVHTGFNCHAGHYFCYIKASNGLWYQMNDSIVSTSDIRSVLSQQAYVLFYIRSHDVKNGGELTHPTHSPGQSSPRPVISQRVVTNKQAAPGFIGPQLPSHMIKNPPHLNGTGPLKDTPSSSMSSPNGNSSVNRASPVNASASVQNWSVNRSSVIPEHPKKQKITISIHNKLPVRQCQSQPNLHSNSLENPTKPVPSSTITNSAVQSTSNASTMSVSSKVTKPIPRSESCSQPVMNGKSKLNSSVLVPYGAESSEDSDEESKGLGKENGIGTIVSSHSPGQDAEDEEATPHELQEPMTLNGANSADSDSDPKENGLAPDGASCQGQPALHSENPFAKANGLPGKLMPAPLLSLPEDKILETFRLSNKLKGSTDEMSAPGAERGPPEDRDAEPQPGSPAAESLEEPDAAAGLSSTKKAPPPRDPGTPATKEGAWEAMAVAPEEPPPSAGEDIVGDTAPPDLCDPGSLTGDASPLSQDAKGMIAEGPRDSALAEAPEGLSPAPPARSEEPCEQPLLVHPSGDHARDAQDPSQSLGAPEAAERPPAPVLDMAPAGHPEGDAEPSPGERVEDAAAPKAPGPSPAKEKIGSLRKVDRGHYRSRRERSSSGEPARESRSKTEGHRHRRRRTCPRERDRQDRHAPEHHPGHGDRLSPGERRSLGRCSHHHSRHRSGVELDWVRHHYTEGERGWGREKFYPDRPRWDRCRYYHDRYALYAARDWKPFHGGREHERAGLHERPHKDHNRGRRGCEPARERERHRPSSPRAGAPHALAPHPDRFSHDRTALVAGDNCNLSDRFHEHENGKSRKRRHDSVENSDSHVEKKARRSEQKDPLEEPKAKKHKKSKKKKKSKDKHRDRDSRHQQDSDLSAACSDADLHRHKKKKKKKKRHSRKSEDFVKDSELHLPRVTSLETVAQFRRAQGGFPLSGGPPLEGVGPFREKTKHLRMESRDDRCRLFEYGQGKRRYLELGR
Procedure, shortened: (§1)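 Each value is an average log2 ratio of fragment to vehicle, tested by unpaired t-test. The underlying Spectronaut label-free quantities were global-median-normalised, and only proteins with ≥2 unique peptides were included. Triplicate HEK293T lysate samples (495 µg) were exposed to fragment at 200 µM or vehicle for 3 h, then to Biotin-Ahx-Ub-VS at 0.5 µM final for 1 h, before NeutrAvidin enrichment of labelled DUBs, LysC and trypsin digestion, and diaPASEF LC-MS/MS.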

USP46 = USP46 (UniProt P62068)
USP46, sequence (P62068 whole entry): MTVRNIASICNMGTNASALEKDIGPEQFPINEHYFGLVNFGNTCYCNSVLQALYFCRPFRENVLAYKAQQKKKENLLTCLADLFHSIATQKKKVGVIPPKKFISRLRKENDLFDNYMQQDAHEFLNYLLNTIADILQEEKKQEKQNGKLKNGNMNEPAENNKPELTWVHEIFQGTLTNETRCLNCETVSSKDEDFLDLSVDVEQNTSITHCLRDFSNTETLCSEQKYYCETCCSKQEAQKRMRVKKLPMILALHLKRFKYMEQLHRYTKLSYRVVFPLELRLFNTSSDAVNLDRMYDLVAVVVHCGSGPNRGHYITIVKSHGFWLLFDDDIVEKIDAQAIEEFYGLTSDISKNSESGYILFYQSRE
Procedure, shortened: as §1

USP47 = target: T2, USP47 (UniProt Q96K76)
T2 sequence (whole entry): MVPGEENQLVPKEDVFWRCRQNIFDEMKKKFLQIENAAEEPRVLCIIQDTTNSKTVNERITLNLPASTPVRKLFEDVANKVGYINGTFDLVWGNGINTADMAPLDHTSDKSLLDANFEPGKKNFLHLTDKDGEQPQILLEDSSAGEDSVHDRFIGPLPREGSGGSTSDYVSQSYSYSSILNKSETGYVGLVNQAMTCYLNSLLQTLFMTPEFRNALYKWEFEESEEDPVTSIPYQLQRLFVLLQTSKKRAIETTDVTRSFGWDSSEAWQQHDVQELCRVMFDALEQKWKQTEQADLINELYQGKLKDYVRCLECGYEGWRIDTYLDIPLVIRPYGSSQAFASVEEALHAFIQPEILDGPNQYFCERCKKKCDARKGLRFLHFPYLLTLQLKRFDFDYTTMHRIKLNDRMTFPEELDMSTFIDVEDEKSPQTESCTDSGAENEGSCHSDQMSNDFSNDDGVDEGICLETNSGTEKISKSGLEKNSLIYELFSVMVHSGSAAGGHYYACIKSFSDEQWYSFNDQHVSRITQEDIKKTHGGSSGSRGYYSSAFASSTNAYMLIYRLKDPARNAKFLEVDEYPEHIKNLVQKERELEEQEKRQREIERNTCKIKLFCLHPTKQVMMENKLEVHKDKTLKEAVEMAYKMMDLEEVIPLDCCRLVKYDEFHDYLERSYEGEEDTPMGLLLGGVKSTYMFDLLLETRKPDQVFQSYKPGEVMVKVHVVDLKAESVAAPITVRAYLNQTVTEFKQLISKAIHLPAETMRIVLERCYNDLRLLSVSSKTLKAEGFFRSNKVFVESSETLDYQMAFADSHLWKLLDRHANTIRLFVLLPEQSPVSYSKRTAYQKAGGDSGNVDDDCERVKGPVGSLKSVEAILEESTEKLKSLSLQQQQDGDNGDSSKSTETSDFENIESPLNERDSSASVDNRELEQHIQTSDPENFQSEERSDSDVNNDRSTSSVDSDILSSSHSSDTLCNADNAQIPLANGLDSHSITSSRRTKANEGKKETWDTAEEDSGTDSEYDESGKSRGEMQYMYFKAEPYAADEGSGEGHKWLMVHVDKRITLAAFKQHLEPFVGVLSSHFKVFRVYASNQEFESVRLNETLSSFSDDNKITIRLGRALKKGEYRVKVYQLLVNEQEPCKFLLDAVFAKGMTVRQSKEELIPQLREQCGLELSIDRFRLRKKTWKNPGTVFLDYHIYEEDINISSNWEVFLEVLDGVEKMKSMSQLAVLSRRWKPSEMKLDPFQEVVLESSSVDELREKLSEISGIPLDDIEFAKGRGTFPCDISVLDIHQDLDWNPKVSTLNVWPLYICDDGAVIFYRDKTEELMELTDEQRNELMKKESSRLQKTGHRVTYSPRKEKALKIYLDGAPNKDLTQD
Procedure, shortened: as §1

USP48 = target: T3, USP48 (UniProt Q86UV5)
T3 sequence (whole entry): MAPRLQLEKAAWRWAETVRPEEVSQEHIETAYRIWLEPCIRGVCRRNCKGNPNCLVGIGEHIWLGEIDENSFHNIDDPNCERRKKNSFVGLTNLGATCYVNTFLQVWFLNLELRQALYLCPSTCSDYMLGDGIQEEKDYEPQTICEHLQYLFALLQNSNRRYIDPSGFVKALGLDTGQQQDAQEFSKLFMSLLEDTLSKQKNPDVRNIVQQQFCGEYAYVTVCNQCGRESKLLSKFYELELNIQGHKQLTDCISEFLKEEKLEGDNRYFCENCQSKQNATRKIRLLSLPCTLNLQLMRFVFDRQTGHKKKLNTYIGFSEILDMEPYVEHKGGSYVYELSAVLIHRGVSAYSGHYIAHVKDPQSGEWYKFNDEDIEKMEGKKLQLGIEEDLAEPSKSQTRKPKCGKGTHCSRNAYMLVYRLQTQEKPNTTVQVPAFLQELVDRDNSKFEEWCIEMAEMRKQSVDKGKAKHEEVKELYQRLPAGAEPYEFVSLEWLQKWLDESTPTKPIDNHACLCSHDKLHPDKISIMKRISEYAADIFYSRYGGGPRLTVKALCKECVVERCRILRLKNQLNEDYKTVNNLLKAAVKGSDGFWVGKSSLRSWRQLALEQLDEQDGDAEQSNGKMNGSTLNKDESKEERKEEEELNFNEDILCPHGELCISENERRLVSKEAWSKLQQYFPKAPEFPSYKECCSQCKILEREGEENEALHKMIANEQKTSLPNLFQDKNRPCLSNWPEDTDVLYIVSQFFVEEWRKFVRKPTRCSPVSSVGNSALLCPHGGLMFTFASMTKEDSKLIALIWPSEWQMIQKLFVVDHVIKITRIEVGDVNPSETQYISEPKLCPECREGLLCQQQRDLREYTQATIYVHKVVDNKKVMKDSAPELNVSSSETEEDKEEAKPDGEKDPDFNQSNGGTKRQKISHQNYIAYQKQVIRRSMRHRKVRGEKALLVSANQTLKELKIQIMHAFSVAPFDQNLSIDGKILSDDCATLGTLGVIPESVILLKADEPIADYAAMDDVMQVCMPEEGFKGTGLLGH
Procedure, shortened: as §1

USP5 = target: T4, USP5 (UniProt P45974)
T4 sequence (whole entry): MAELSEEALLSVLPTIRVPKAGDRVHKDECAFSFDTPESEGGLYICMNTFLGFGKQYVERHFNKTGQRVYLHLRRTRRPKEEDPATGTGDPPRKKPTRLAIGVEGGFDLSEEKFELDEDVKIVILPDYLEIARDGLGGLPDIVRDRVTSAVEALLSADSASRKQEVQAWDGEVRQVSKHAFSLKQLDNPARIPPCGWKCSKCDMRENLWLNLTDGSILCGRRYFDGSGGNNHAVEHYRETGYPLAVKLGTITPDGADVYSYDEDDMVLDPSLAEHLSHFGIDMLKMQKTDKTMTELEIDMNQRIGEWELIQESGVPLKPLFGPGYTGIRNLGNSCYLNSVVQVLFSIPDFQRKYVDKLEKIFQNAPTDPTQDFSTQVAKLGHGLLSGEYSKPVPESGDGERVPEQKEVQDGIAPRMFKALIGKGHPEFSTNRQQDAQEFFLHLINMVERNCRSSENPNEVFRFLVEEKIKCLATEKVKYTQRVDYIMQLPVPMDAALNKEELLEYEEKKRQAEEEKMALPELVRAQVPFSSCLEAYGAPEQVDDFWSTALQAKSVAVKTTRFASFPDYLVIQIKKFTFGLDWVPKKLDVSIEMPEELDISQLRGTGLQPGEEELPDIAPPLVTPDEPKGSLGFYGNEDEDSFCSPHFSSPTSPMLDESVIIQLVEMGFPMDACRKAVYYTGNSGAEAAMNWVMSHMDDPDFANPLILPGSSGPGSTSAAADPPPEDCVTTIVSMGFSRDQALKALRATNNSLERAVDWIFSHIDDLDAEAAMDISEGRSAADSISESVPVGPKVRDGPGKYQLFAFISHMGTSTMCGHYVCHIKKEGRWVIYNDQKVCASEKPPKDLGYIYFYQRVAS
Procedure, shortened: as §1

USP54 = USP54 (UniProt Q70EL1)
USP54, sequence (Q70EL1 whole entry): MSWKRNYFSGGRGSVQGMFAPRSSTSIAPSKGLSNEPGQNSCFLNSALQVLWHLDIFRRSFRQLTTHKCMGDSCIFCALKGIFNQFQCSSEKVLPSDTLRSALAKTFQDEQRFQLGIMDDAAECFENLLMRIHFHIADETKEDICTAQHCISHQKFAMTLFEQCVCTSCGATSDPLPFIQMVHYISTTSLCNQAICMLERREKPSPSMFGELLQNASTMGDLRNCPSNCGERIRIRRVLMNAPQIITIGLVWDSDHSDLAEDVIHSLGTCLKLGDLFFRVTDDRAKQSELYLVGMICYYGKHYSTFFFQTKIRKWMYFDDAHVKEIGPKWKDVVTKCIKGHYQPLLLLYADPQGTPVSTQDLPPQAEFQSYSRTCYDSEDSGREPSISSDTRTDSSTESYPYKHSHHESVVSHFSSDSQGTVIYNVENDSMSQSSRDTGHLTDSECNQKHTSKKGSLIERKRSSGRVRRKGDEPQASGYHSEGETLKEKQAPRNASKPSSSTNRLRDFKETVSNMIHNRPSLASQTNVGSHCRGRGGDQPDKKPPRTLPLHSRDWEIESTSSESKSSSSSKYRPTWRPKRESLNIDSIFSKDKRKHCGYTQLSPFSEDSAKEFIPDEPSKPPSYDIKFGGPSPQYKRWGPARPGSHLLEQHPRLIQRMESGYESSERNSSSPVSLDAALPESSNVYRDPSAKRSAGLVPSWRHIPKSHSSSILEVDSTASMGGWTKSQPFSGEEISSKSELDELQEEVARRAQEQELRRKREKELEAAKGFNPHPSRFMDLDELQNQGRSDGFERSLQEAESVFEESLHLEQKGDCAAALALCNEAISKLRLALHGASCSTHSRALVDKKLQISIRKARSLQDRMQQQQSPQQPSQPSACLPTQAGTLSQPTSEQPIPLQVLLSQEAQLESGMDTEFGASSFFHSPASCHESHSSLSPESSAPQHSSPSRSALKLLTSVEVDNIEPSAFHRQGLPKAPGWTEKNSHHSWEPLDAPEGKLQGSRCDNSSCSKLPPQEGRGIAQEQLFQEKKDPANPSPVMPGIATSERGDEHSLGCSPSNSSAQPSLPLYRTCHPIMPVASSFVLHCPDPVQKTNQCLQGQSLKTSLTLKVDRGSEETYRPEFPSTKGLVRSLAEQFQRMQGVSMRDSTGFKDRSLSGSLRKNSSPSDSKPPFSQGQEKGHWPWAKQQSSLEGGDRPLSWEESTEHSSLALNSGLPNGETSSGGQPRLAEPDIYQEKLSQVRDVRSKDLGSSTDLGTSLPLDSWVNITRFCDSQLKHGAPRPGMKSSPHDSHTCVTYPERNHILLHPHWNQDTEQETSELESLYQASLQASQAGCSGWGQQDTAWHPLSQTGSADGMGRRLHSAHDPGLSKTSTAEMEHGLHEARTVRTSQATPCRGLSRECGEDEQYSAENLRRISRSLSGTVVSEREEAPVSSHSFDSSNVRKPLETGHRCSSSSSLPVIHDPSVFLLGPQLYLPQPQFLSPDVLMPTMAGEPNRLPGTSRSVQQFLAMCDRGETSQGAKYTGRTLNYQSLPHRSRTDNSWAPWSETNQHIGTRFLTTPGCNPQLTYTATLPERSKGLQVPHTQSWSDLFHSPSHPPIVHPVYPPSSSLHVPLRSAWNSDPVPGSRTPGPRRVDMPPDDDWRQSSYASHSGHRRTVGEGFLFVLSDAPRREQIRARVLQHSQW
Procedure, shortened: as §1

USP7 = USP7 (UniProt Q93009)
USP7, sequence (Q93009 whole entry, looked up): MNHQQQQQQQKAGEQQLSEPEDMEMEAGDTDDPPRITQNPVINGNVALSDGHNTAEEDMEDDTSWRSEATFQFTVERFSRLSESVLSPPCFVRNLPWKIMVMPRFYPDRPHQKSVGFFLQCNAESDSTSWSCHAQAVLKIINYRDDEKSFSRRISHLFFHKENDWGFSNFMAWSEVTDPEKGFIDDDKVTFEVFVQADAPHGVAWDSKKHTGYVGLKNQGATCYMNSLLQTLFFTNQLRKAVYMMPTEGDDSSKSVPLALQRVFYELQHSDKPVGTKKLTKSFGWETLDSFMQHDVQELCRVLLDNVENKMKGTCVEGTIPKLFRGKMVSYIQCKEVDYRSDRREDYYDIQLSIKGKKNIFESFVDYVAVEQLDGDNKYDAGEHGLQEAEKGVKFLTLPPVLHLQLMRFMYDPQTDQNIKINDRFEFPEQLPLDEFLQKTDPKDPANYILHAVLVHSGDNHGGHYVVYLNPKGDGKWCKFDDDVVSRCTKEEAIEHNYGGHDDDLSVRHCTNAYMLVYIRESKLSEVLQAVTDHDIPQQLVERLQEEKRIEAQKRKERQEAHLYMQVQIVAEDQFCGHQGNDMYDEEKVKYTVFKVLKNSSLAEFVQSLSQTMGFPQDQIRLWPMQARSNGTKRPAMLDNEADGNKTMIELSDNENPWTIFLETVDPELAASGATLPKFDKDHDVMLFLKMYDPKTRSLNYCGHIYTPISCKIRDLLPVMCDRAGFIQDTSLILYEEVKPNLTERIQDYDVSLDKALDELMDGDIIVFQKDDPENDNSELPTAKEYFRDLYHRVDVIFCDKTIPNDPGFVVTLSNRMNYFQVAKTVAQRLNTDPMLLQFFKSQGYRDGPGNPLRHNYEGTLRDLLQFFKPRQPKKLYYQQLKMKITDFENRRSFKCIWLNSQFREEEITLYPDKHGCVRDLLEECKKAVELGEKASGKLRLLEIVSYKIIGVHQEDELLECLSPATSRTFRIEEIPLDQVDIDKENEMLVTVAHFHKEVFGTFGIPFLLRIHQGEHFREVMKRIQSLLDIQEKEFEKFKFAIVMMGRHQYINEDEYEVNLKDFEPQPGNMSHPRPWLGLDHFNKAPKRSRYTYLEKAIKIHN
Procedure, shortened: as §1

USP8 = target: T5, USP8 (UniProt P40818)
T5 sequence (whole entry): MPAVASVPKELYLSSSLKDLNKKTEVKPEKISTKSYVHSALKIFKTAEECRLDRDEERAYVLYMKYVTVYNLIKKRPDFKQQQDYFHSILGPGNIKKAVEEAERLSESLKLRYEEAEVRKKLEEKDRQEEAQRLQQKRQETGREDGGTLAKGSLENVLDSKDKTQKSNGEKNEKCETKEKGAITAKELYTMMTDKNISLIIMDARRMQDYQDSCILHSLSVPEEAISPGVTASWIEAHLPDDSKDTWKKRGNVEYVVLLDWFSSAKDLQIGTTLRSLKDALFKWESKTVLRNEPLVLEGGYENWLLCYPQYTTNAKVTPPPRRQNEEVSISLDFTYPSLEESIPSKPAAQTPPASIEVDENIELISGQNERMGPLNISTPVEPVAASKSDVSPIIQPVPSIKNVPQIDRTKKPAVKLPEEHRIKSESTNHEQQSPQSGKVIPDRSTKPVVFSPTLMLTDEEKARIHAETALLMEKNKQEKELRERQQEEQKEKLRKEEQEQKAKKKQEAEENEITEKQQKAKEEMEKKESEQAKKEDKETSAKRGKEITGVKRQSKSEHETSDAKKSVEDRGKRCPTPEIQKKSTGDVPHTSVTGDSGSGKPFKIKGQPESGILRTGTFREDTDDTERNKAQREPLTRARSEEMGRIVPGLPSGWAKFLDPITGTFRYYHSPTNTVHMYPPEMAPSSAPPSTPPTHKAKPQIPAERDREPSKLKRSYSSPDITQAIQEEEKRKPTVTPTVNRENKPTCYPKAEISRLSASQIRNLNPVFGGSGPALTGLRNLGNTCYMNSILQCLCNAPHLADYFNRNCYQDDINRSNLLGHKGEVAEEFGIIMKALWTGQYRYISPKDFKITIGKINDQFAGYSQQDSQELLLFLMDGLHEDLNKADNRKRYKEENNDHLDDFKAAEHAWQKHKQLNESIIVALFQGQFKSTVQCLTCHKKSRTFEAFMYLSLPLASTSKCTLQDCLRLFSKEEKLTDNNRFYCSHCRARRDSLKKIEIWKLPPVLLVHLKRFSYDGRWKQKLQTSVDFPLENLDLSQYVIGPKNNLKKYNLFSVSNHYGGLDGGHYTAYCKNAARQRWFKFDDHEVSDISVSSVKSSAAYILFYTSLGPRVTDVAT
Procedure, shortened: as §1

USP9X = USP9X (UniProt Q93008)
Procedure, shortened: as §1

UniProt O00487 = target: UniProt O00487
UniProt O00487, sequence (O00487 whole entry): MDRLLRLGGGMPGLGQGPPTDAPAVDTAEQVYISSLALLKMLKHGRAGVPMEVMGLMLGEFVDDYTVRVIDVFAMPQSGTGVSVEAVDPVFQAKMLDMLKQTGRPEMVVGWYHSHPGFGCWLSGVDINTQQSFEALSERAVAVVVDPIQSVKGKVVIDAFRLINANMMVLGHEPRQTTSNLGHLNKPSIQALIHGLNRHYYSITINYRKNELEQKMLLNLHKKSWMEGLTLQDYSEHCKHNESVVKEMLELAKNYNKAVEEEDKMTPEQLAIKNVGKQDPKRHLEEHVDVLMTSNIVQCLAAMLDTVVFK
Procedure, shortened: as §1

Measured: log2 ratio of Biotin-Ahx-Ub-VS probe labelling

O=C(CCl)NCCC1COCCO1 (stereo not given)
inactive: USP42 0.357 | USP46 -0.000444 | USP47 -0.101 | USP48 -0.171 | USP5 -0.0923 | USP54 0.157 | USP7 -0.157 | USP8 -0.26 | USP9X -0.131 | UniProt O00487 -0.1
